Measured values reported in PubChem BioAssay (Tox21).
Inconclusive results are not listed. Values without a mark were called inactive. The source made the active and inactive calls. Unless noted, calls come from the whole dose curve; as a rule, active = well fitted cell-killing curve with a large enough effect in the repeat runs (not every such curve was filed as active); inconclusive = weak or mixed curves, or effect the other way; inactive = no such curve, though single readings can be large or run the other way.

Tested on: not listed separately
Experiment: qHTS assay to identify small molecule agonists of the farnesoid-X-receptor (FXR) signaling pathway - cell viability counter screen (AID 743218; active = well fitted cell-killing curve with a large enough effect in the repeat runs; note: nearly all actives have a fitted effect of over 45% in size)
Details: FXR-bla HEK293T viability, CellTiter-Glo luminescence, 16 h; series mostly up to 62.6 µM; viability change, negative = cytotoxic: at the top concentration
Summary of the method: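 Readout: CellTiter-Glo luminescence, 30 min RT, multiplexed after the FXR-bla FRET reading. HEK 293T FXR-UAS-bla cells received compound 5 h post-plating and were incubated 16 h at 37 C.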
% is set by controls: 0 for no effect and ±100 for the full control effect; potency is the fitted concentration of half-maximal effect.

Row | Compound | viability change, negative = cytotoxic | Potency
1 | O=C(O)c1cc(O)c2c(c1)C(=O)c1cccc(O)c1C2=O | -2.3% [at 81.1 µM] | 
2 | CO[Si](CCCNc1ccccc1)(OC)OC | 15.9% | 
3 | CCCCCCOC(=O)c1ccc(O)cc1 | -28% | 
4 | O=C(Oc1cccc2cccnc12)c1ccccc1 |  | 9.44 µM (active)
5 | CCC(CN)=C(c1ccccc1)c1ccccc1 |  | 23.7 µM (active)
6 | COc1cccc2c1C(=O)c1c(O)c3c(c(O)c1C2=O)C[C@@](O)(C(=O)CO)C[C@@H]3O[C@H]1C[C@H](N)[C@H](O[C@@H]2CCCCO2)[C@H](C)O1 | 1.82% | 
7 | O=C1c2c(O)ccc(Nc3ccc(CCO)cc3)c2C(=O)c2c([N+](=O)[O-])ccc(O)c21 | -12.5% | 
8 | CCCCCCCCCCCCCC[P+](CCCC)(CCCC)CCCC (tested in a mixture with another compound) |  | 17.5 µM (active)
9 | Nc1c(Cl)cc(Cl)cc1Cl | -0.897% | 
10 | [O-][n+]1ccccc1SSc1cccc[n+]1[O-] |  | 0.326 µM (active)
11 | CN1CCN(CCC(=O)N2c3ccccc3Sc3ccc(C(F)(F)F)cc32)CC1 |  | 21.1 µM (active)
12 | Cc1[nH]nc2c1N=C(c1ccccc1Cl)c1cc([N+](=O)[O-])ccc1N2 |  | 24.5 µM (active)
13 | Cc1nc(-c2ccc3c(c2)CCN(CCC2CCC(NC(=O)/C=C/c4ccc(F)cc4)CC2)CC3)no1 (stereo unspecified) | -4.01% [at 29.1 µM] | 
14 | Cc1cc(N)c(S(=O)(=O)O)cc1Cl | -10.5% [at 81.1 µM] | 
15 | O=C(Oc1ccccc1)c1ccccc1C(=O)Oc1ccccc1 | 22.7% | 
16 | O=C(O)c1c(Cl)cccc1Cl | -9.95% | 
17 | COC(=O)C1=C(C)NC(C)=C(C(=O)OCCc2ccc(N3CCN(C(c4ccccc4)c4ccccc4)CC3)cc2)C1c1cccc([N+](=O)[O-])c1 (stereo unspecified) | 0.974% | 
18 | c1ccc(CSCc2ccccc2)cc1 | -3.13% | 
19 | CC1(C)CCC(C)(C)c2cc(C(=O)Nc3ccc(C(=O)O)cc3)ccc21 | 21.7% | 
20 | CCC(C)(C)C1CCCCC1OC(C)=O (stereo unspecified) | 3.72% | 
21 | CCC(N)(CO)CO | -3.55% [at 81.1 µM] | 
22 | CCCCCCCCOC(=O)c1ccc(O)cc1 | 1.41% | 
23 | CC1=C(/C=C/C(C)=C/C=C/C(C)=C/C=O)C(C)(C)CCC1 |  | 21.8 µM (active)
24 | C=C(C)C(=O)OCC[N+](C)(C)C | 24.6% | 
25 | Cc1cccc(CN2CCN(C(c3ccccc3)c3ccc(Cl)cc3)CC2)c1 (stereo unspecified) |  | 29.8 µM (active)
26 | Cn1cc(C(=O)[C@@H]2CCc3nc[nH]c3C2)c2ccccc21 | -21% | 
27 | CC(C)(C)NC(=O)[C@@H]1C[C@@H]2CCCC[C@@H]2CN1C[C@@H](O)[C@H](Cc1ccccc1)NC(=O)[C@H](CC(N)=O)NC(=O)c1ccc2ccccc2n1 |  | 55.7 µM (active)

Molecular target: Bile acid receptor (Homo sapiens) (UniProt Q96RI1)
Experiment: qHTS assay to identify small molecule agonists of the farnesoid-X-receptor (FXR) signaling pathway (AID 743220; active = well fitted activation curve with a large enough effect in the signal ratio in the repeat runs, not every such curve was filed as active; the % refers to the signal ratio)
Details: HEK293T FXR-UAS-bla, beta-lactamase FRET ratio, 16 h; series mostly up to 62.6 µM; activation: at the top concentration
Summary of the method: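 FXR-UAS-bla HEK 293T cells carrying a UAS-driven beta-lactamase reporter were plated for 5 h at 37C/5% CO2, then exposed to DMSO-dissolved Tox21 10K compounds for 16 h at 37C. A LiveBLAzer B/G FRET substrate was loaded for 2 h at room temperature before fluorescence reading.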

Sequence of Bile acid receptor (Homo sapiens) (Q96RI1 whole entry, looked up): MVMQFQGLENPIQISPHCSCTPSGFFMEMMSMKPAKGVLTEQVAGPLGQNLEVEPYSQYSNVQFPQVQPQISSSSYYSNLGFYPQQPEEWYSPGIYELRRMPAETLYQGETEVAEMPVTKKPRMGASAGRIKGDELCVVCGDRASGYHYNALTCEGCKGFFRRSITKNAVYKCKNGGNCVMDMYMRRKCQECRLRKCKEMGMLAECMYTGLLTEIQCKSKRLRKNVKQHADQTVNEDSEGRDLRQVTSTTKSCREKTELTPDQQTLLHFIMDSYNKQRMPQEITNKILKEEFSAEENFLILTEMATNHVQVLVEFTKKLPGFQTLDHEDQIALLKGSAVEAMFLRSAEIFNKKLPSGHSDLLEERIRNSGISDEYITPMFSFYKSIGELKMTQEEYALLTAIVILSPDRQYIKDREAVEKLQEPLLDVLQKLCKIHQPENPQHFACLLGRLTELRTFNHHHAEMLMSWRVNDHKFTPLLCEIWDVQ

Row | Compound | activation | Potency
28 | CO[Si](CCCNc1ccccc1)(OC)OC | 1.79% | 
29 | CCCCCCOC(=O)c1ccc(O)cc1 | 0.093% | 
30 | COc1cc(-c2ccc(N=C=O)c(OC)c2)ccc1N=C=O | -1.12% | 
31 | O=C1c2c(O)ccc(Nc3ccc(CCO)cc3)c2C(=O)c2c([N+](=O)[O-])ccc(O)c21 | 0.783% | 
32 | Nc1c(Cl)cc(Cl)cc1Cl | -1.1% | 
33 | O=C1CCCCCN1SSN1CCCCCC1=O | 0.968% | 
34 | CN1CCN(CCC(=O)N2c3ccccc3Sc3ccc(C(F)(F)F)cc32)CC1 | 2.58% | 
35 | O=C(O)c1c(Cl)cccc1Cl | -1.95% | 
36 | Fc1ccc([C@@H]2CCNC[C@H]2COc2ccc3c(c2)OCO3)cc1 | -2.14% | 
37 | CC1(C)CCC(C)(C)c2cc(C(=O)Nc3ccc(C(=O)O)cc3)ccc21 |  | 43.6 µM (active)
38 | Cn1cc(C(=O)[C@@H]2CCc3nc[nH]c3C2)c2ccccc21 | -1.08% | 
39 | O=C(c1ccc(O)cc1O)c1ccc(O)cc1O |  | inactive
40 | CC(C)(C)NC(=O)[C@@H]1C[C@@H]2CCCC[C@@H]2CN1C[C@@H](O)[C@H](Cc1ccccc1)NC(=O)[C@H](CC(N)=O)NC(=O)c1ccc2ccccc2n1 | 0.186% [at 81.1 µM] | 

Tested on: not listed separately
Experiment: qHTS assay to identify small molecule antagonists of the farnesoid-X-receptor (FXR) signaling pathway - cell viability counter screen (AID 743221); note: nearly all actives have a fitted effect of over 50% in size
Details: FXR-bla HEK293T viability, CellTiter-Glo luminescence, 16 h; series mostly up to 62.6 µM; activity change, negative = cytotoxicity: at the top concentration
Summary of the method: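 GeneBLAzer FXR-UAS-bla HEK 293T cells, compound plus chenodeoxycholic acid (50 uM final), 16 h at 37 C. CellTiter-Glo added to the same wells after the beta-lactamase read; luminescence read after 30 min at room temperature as viability.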

Row | Compound | activity change, negative = cytotoxicity | Potency
41 | O=C(O)c1cc(O)c2c(c1)C(=O)c1cccc(O)c1C2=O | 3.12% [at 81.1 µM] | 
42 | CO[Si](CCCNc1ccccc1)(OC)OC | -0.717% | 
43 | CCCCCCOC(=O)c1ccc(O)cc1 | -24.2% | 
44 | COc1cc(-c2ccc(N=C=O)c(OC)c2)ccc1N=C=O | -0.179% | 
45 | S=c1[nH]c2ccccc2s1 | 9.29% | 
46 | O=C(Oc1cccc2cccnc12)c1ccccc1 |  | 8.41 µM (active)
47 | COc1cccc2c1C(=O)c1c(O)c3c(c(O)c1C2=O)C[C@@](O)(C(=O)CO)C[C@@H]3O[C@H]1C[C@H](N)[C@H](O[C@@H]2CCCCO2)[C@H](C)O1 | -11.5% | 
48 | O=C1c2c(O)ccc(Nc3ccc(CCO)cc3)c2C(=O)c2c([N+](=O)[O-])ccc(O)c21 | 9.55% | 
49 | CCCCCCCCCCCCCC[P+](CCCC)(CCCC)CCCC (tested in a mixture with another compound) |  | 22 µM (active)
50 | Cc1cccc(N(C)C(=S)Oc2ccc3c(c2)C2CCC3C2)c1 (stereo unspecified) | -25.2% | 
51 | Nc1c(Cl)cc(Cl)cc1Cl | 7.03% | 
52 | [O-][n+]1ccccc1SSc1cccc[n+]1[O-] |  | 0.206 µM (active)
53 | O=C1CCCCCN1SSN1CCCCCC1=O | 20.3% | 
54 | CN1CCN(CCC(=O)N2c3ccccc3Sc3ccc(C(F)(F)F)cc32)CC1 |  | 33.5 µM (active)
55 | Cc1[nH]nc2c1N=C(c1ccccc1Cl)c1cc([N+](=O)[O-])ccc1N2 | 2.41% | 
56 | Cc1nc(-c2ccc3c(c2)CCN(CCC2CCC(NC(=O)/C=C/c4ccc(F)cc4)CC2)CC3)no1 (stereo unspecified) | -3.78% [at 29.1 µM] | 

Row | Compound | activity change, negative = cytotoxicity | Potency
57 | Cc1cc(N)c(S(=O)(=O)O)cc1Cl | 1.43% [at 81.1 µM] | 
58 | O=C(Oc1ccccc1)c1ccccc1C(=O)Oc1ccccc1 | -5.82% | 
59 | O=C(O)c1c(Cl)cccc1Cl | 7.91% | 
60 | CC(C)n1nc(-c2cc3cc(O)ccc3[nH]2)c2c(N)ncnc21 | -23.3% | 
61 | COC(=O)C1=C(C)NC(C)=C(C(=O)OCCc2ccc(N3CCN(C(c4ccccc4)c4ccccc4)CC3)cc2)C1c1cccc([N+](=O)[O-])c1 (stereo unspecified) | -0.572% | 
62 | c1ccc(CSCc2ccccc2)cc1 | 1.11% | 
63 | CC1(C)CCC(C)(C)c2cc(C(=O)Nc3ccc(C(=O)O)cc3)ccc21 | 1.74% | 
64 | CCC(C)(C)C1CCCCC1OC(C)=O (stereo unspecified) | -0.889% | 
65 | CCC(N)(CO)CO | -0.758% [at 81.1 µM] | 
66 | CCCCCCCCOC(=O)c1ccc(O)cc1 |  | inactive
67 | CC1=C(/C=C/C(C)=C/C=C/C(C)=C/C=O)C(C)(C)CCC1 |  | 48.7 µM (active)
68 | C=C(C)C(=O)OCC[N+](C)(C)C | 3.16% | 
69 | Cc1cccc(CN2CCN(C(c3ccccc3)c3ccc(Cl)cc3)CC2)c1 (stereo unspecified) | -4.74% | 
70 | Cn1cc(C(=O)[C@@H]2CCc3nc[nH]c3C2)c2ccccc21 | -0.222% | 
71 | O=C(c1ccc(O)cc1O)c1ccc(O)cc1O |  | inactive
